The list is not random: actives were taken first. Their share in the collection is about 2.9%.
DRD3 agonist – qHTS of D3 Dopamine Receptor Agonist: qHTS; max activation, %; D3R DiscoveRx beta-arrestin cells, luminescence, 90 min; actives 0.58% (n = 410,000); AID 652048, 2013; in the data active = max activation above about 30%
Target sequence (P35462 whole entry, looked up): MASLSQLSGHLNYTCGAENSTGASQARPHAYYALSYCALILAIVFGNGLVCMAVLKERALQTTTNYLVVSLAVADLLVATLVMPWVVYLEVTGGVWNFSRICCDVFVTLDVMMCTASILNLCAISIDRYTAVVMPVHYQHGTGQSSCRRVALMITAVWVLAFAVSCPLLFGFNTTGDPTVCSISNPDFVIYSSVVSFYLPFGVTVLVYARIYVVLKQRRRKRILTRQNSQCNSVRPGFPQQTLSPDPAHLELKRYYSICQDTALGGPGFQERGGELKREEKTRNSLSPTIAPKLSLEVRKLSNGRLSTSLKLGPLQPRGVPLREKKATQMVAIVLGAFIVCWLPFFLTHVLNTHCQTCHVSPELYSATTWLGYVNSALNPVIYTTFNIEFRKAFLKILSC
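Agonist mode: compounds and dopamine controls were applied to plated cells for 90 min at 37 degrees C after an overnight attachment at 1500 cells/well. Luminescent read-out followed 30 - 60 minutes at room temperature with DiscoveRx detection reagent.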
D3 antag – qHTS of D3 Dopamine Receptor Antagonist: qHTS; AID 652054, 2013; D3R cells, DiscoveRx beta-arrestin luminescence, antagonist mode; hits give low values; actives 2.5% (n = 360,000); max response, negative = inhibition, %; in the data active = max response below about -50%; inconclusive = no clear call, values can overlap the other calls
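Cells expressing the human receptor were seeded at 1500 cells/well, incubated overnight at 37 degrees C in 5% CO2, then exposed to library compounds with dopamine controls for 90 minutes at 37 degrees C before luminescent detection.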
Integrin act MD – qHTS for Activators of Integrin-Mediated Alleviation for Muscular Dystrophy | alpha7betagal myoblasts, beta-gal FDG fluorescence, 48 h | Potency, µM (highest dose often 38.3 µM), most hits filed as activators | actives 0.064% (n = 350,000) | AID 624291, 2012; active = well fitted activation curve with a large enough effect; inconclusive = small, poorly fitted or top-dose-only effect; inactive = no such curve, though single readings can be large or run the other way; also: nearly all actives have a fitted effect of over 60% in size
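Alpha7betagal+/- myoblasts (passage 13) were plated 16-24 hr, then exposed to compounds (1:260 dilution of DMSO stock) for 48 hours at 37C. After MPER lysis, β-galactosidase reporter activity was read as FDG fluorescence (ex 480/em 540) after 30 minutes.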
Each line names hits and unclear results; the compound was inactive in the other large screens; ! = not confirmed by another sample.

COc1ccc(C(CNC(=O)c2oc3ccc(OC)cc3c2C)N2CCCC2)cc1 (centres undefined)	none
COC1OC(CO)C(N=C(C)C)C1O (centres undefined)	none
COc1cccc(CNC(=O)C2Cc3cc(S(=O)(=O)N4CCCC4)ccc3N2C(C)=O)c1OC (centres undefined)	none
COc1cc(C(=O)Nc2ccc(S(=O)(=O)N3CCOCC3)cc2)c([N+](=O)[O-])cc1OC	DRD3 agonist 40.2
CCOc1cccc(OCCCCN2CCCCC2)c1	D3 antag -66
Cc1nn(-c2ccccc2)c(C)c1-c1nnc(-c2c(C)nn(-c3ccccc3)c2C)o1	none
N#Cc1cc(C(=O)c2cc(Cl)ccc2O)cn(-c2ccccc2)c1=O	none
COC(=O)C1=C(C)NC(C)=C(C(=O)OC)C1c1ccccc1[N+](=O)[O-]	D3 antag -105 (no result: Integrin act MD)
CCc1nc(Nc2ccc(N3CCN(C(C)=O)CC3)cc2)c2oc3ccccc3c2n1	D3 antag inconclusive
CC(C)n1cc(CN2CCCC(C(=O)Nc3cccc(-c4cc5ccccc5[nH]4)c3)C2)cn1 (centres undefined)	none
COc1ccccc1N1CCN(CCCCOc2c(OC)cccc2OC)CC1	D3 antag -108
COC(=O)c1c(-c2ccncc2)csc1NC(=O)c1ccoc1C	none
CCCC(C)c1nnc(NC(=O)C(=O)OCC)s1 (centres undefined)	none
O=C(COc1ccccc1)NC(NC(=S)Nc1ccccc1C(=O)O)C(Cl)(Cl)Cl (centres undefined)	D3 antag -77.3
CC1CCc2c(sc(NC(=O)c3cccs3)c2C(=O)O)C1 (centres undefined)	none
COc1ccc(-c2noc(CN(C(=O)c3ccc4c(c3)OCO4)C(C)C)n2)cc1	DRD3 agonist 90.9
CCCCNCC#CCOc1cc(C)ccc1C(C)C	D3 antag -52.0
COc1cccc(OC)c1OCCN1CCCC1	none
O=C(Nc1ccc(F)cc1)Nc1ccc([N+](=O)[O-])cn1	none
CN(C)c1ccc(CNC(=O)c2ccc3nc(CCc4ccccc4)oc3c2)cc1	DRD3 agonist 47.6 (no result: D3 antag, Integrin act MD)
O=C(COc1ccc(Cl)cc1)NCc1nnc(SCC(=O)Nc2ccc3c(c2)OCCO3)o1	none
CC1(Oc2ccc3ccccc3c2)CCN(Cc2ccc(OC(F)(F)F)cc2)C1 (centres undefined)	none (no result: Integrin act MD)
COc1ccc(C(=O)NC(=S)Nc2cccnc2)cc1[N+](=O)[O-]	none
CC1(C)Cc2c(C#N)c(N3CCN(C(=O)c4ccco4)CC3)nc(Cc3ccccc3)c2CO1	DRD3 agonist 30.3
O=C(CNCC1CCCO1)Nc1ccc(N2CCCCCC2)cc1 (centres undefined)	none
O=C(COC(=O)c1ccccc1)NC1CCCC1	none
COc1ccc(NC(=O)CN2CCCC2)cc1	none
CC1CCN(C2CCN(S(=O)(=O)c3ccc(F)cc3)CC2)CC1	none
CC1CC(C)CN(CCOc2cccc(Cl)c2Cl)C1 (centres undefined)	D3 antag -71
O=C(Cc1ccccc1)N/N=C/c1cc(Br)cc(Br)c1O	none
C=CCN(c1ccccc1)S(=O)(=O)c1cccc(C(=O)N2CCN(c3ncccn3)CC2)c1	none
CCCSc1nsc(NC(=O)Nc2ccc(F)cc2F)n1	none
COc1cc(/C=N/n2c(C3CCCCC3)n[nH]c2=S)cc(OC)c1O	D3 antag inconclusive
CC(=O)Nc1ccc(S(=O)(=O)Nc2cccc3cccnc23)cc1	none
CC(C)CC(=O)OC(C)(C)[C@@H]1Cc2c(ccc3ccc(=O)oc23)O1	none
CCc1ccc(-c2nc(CS(=O)CC(=O)NCCCN3CCC(C)CC3)c(C)o2)cc1 (centres undefined)	none
Cn1cc(-c2coc3c(C(=O)NCc4cccc(Cl)c4)cccc23)cn1	none (no result: Integrin act MD)
CN(C)CCN(Cc1cc2cc3c(cc2[nH]c1=O)OCCO3)C(=S)NCC1CCCO1 (centres undefined)	none
O=C(c1ccc(Cl)cc1)C(CN1CCCCC1)c1ccccc1 (centres undefined)	D3 antag -73
CCCSc1ccc([C@@H]2[C@@H]3C(=O)N(CC)C(=O)[C@@H]3[C@]3(C(=O)OC)CCCCN23)cc1OC	none
Cc1ccc(C(=O)NC2CC3CCC(C2)N3Cc2ccco2)cc1 (centres undefined)	none
COc1cc(S(=O)(=O)N2CCOCC2)ccc1NC(=O)COC(=O)c1cc(OC)c(OC)c(OC)c1	none
CCN(CC1CCCN(CCc2cccc(F)c2)C1)C(=O)c1ccoc1C (centres undefined)	D3 antag -51
CC(=O)c1cc2cccc(OC3(C)CCN(Cc4ccc(-c5ccccn5)cc4)C3)c2o1 (centres undefined)	D3 antag -53.2 (no result: Integrin act MD)
C=C[C@]1(C)C[C@@H](OC(=O)CSCCN(CC)CC)[C@]2(C)C(C)CC[C@]3(CCC(=O)[C@H]32)[C@@H](C)[C@@H]1O (some centres undefined)	D3 antag -89! (no result: Integrin act MD)
Cc1ccc(C2(c3noc(CN4CCC(c5ccncc5)CC4)n3)CCCC2)cc1	none
NC(=O)C1(N2CCCCC2)CCN(CCCC(=O)c2ccc(F)cc2)CC1	none (no result: D3 antag, Integrin act MD)
Clc1ccc2nc(-c3cccc(SC4CCCCC4)c3)c(NCc3ccccc3)n2c1	none
CCCCN(C(=O)c1ccccc1Cl)C(CC(C)C)c1nc2ccccc2[nH]1 (centres undefined)	DRD3 agonist 48 (no result: Integrin act MD)
COc1ccc2[nH]c(=O)c(CN(C(=O)c3ccccn3)c3ccccc3)cc2c1	none
COc1ccc(C(=O)CSc2nc(-c3ccccn3)nc(C)c2Cl)cc1	D3 antag -60
Cc1ccc2cc3c(nc2c1)N(Cc1ccco1)CC3	D3 antag -56.2
CC(COc1ccc(/C=C/c2ccccc2)cc1)[N+](C)(C)C (centres undefined)	none (no result: Integrin act MD)
CN(CC1CCN(CCc2cccc(C(F)(F)F)c2)CC1)C(=O)c1ccc(F)cc1F	D3 antag -69
CCCNC(=S)NC1CC2CCCC(C1)N2Cc1ccccc1OC (centres undefined)	none
O=C(CCN1Cc2ccccc2C1)c1ccc2c(c1)OCCO2	D3 antag -52
O=C(CCCN1CCOC(c2ccccc2)C1)c1ccc(F)cc1 (centres undefined)	D3 antag -86
COc1cccc(C(c2nnnn2C2CCCC2)N2CCN(C/C=C/c3ccccc3)CC2)c1OC (centres undefined)	D3 antag -96 (no result: Integrin act MD)
O=C(CCn1c(=O)sc2ccccc21)NCCC1=CCCCC1	D3 antag -108
Cc1ccc(S(=O)(=O)Cc2ccc(C(=O)N3CCN(c4cccc(Cl)c4)CC3)o2)cc1	none (no result: D3 antag, Integrin act MD)
CCn1cc(CN2CCCC(C(=O)Nc3ccc(-c4nc5ccccc5[nH]4)cc3)C2)c(C)n1 (centres undefined)	none
CSc1cccc(NC(=S)N(CCCN2CCCC2)Cc2cccn2Cc2ccc(Cl)cc2)c1	D3 antag inconclusive
CN(c1ccc(C(=O)NCC2CCCO2)cc1)S(C)(=O)=O (centres undefined)	none
COCCN(C(=O)CSc1nc(-c2ccccc2)cn1N)c1c(N)n(Cc2ccccc2)c(=O)[nH]c1=O	none
CC(=O)Nc1ccccc1N(CC(O)Cn1c2ccccc2c2ccccc21)S(=O)(=O)c1ccc(C)cc1 (centres undefined)	none
CC(C)C(NC(=O)OCc1ccccc1)C(=O)NC1CCCCC1 (centres undefined)	none
CCOC(=O)[C@]12CCC=C1N(Cc1cccc3ccccc13)C(=O)[C@H](CC(=O)NCC13CC4CC(CC(C4)C1)C3)C2	none (no result: Integrin act MD)
Cc1cc(C)cc(NC(=O)CCNS(=O)(=O)c2ccc3c(c2)oc(=O)n3C)c1	none
Cc1cccc(NC(=O)CSc2nc(-c3ccccc3)c(C#N)c(=O)[nH]2)c1C	D3 antag -63
